# Measurements: PubChem BioAssay (NCATS)
# Several values for one entry are separate records, joined by “and”; a condition that tells them apart may be missing. Equal entries are not always repeated. Records with an inconclusive call do not appear. A call without a number means that no potency is given here. Some compounds were tested as several samples or in several runs, with calls that do not always agree. Activity calls are given as the source filed them. Unless noted, calls follow the shape of the dose curve; as a rule, active = well fitted curve in the direction sought with a large enough effect; inconclusive = small, poorly fitted or top-dose-only effect, or another doubt; inactive = no such curve, though single readings can be large; an effect the other way counts as inactive or inconclusive.
# Tests used:
# [1] = target: Cytochrome P450 1A2 (Homo sapiens) (UniProt P05177); experiment: p450-cyp1a2 (AID 410; calls by dose curve; also: potency is read from the fitted curve at half-maximal effect)
# Sequence of Cytochrome P450 1A2 (Homo sapiens) (P05177 whole entry, looked up): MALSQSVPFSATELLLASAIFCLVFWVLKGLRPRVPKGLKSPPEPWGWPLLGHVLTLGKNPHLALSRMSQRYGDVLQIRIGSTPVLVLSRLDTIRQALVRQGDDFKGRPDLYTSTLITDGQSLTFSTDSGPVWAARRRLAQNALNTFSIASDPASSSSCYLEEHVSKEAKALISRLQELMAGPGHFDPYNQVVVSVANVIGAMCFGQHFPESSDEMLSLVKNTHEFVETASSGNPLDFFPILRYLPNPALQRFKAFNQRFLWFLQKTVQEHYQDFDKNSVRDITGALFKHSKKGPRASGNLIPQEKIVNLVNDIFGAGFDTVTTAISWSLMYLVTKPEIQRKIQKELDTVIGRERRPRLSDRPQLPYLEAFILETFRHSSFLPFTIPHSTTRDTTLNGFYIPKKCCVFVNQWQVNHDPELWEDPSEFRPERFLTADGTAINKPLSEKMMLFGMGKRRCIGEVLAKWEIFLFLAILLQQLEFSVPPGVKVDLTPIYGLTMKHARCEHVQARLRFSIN
# How it was run: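 20nM CYP1A2, 100uM Luciferin-ME (=Km), 100mM KPO4; cpd 10 min RT; +NADPH regen, 60 min RT; stop/detect 20 min; luminescence. Normalized to furafylline 57 uM = full inhibition.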
# [2] = NFAT Signaling Pathway (AID 444; active = well fitted curve in either direction with a large enough effect, not every such curve was filed as active;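 also: carbachol stimulus at about its EC50 of 1 µM final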); conditions: Jurkat NFAT-bla M1, carbachol, beta-lactamase ratio, 5 h; at 38 µM (top of the series)
# How it was run: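 Jurkat cells carrying an NFAT-driven β-lactamase reporter and co-transfected muscarinic M1 receptor were treated with compound plus carbachol (1 uM final, an EC50 level) for 5 h at 37 °C. CCF4 loading followed for 1 h at RT; 460/530 nm ratio gave %activity.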
# [3] = target: Glucocorticoid receptor (Homo sapiens) (UniProt P04150); experiment: GR-GFP Redistribution (AID 450;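 active = compounds whose dose series gives a full or clear partial fitted curve of increased nuclear translocation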; also: potency is read from the fitted curve at half-maximal effect); conditions: U2OS GR-GFP nuclear translocation, laser cytometry, 2 h
# Sequence of Glucocorticoid receptor (Homo sapiens) (P04150 whole entry, looked up, the tested form may be a part): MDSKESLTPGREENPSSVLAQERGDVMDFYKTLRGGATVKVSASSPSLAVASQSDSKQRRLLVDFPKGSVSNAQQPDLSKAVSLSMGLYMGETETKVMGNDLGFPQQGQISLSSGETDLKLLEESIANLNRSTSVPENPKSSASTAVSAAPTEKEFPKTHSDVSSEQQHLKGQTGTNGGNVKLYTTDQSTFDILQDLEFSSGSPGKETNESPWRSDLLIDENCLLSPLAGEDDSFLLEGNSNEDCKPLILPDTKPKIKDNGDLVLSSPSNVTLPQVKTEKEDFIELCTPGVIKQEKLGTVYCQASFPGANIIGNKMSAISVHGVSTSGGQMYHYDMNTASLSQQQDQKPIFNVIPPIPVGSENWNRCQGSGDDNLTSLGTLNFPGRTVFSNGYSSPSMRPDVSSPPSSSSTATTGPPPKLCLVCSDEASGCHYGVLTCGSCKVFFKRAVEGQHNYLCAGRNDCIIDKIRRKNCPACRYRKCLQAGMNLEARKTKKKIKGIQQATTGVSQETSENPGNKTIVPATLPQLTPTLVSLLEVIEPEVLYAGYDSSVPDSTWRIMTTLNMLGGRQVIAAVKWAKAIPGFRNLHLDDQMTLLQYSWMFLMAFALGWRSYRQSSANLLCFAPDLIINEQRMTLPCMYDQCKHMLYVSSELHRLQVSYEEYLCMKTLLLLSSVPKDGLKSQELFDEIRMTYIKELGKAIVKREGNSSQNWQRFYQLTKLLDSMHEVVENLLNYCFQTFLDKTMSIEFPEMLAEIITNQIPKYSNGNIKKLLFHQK
# [4] = target: Glucocorticoid receptor (Homo sapiens) (UniProt P04150); experiment: GR-EFC Redistribution (AID 451; calls by dose curve; also: potency is read from the fitted curve at half-maximal effect); conditions: CHO-K1 GR-EFC translocation, beta-gal luminescence, 2 h
# How it was run: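 CHO-K1 cells stably expressing nuclear-localized β-gal enzyme acceptor and GR fused C-terminally to the enzyme donor fragment; ligand-driven nuclear translocation restores β-gal by complementation. Compounds titrated up to 46 uM final, 2 h at 37 °C; luminescence read.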
# [5] = target: Mitogen-activated protein kinase 10 (Mus musculus) (UniProt Q61831); experiment: JNK3 AlphaScreen Assay (AID 530; active = well fitted curve in either direction with a large enough effect, not every such curve was filed as active;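 also: kinase came from lysate of stimulated human HepG2 cells; signal reports phosphorylation of biotinylated GST-cJun 1-79 at Ser73 with 10 µM ATP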)
# How it was run: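 Biotinylated GST-cJun(1-79) served as substrate for JNK3 in HepG2 lysates stimulated with IL-1beta and TNF-alpha. ATP was 10 uM final, pH 7.6. Ser73 phosphorylation was quantified by AlphaScreen (680 nm excitation).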
# [6] = target: 3',5'-cyclic-AMP phosphodiesterase 4B (Homo sapiens) (UniProt Q07343); experiment: qHTS Assay for Inhibitors of PDE-IV (AID 607; active = well fitted activation curve with a large enough effect in the main read-out, with a control signal flat, not every such curve was filed as active)
# Sequence of 3',5'-cyclic-AMP phosphodiesterase 4B (Homo sapiens) (Q07343 whole entry, looked up): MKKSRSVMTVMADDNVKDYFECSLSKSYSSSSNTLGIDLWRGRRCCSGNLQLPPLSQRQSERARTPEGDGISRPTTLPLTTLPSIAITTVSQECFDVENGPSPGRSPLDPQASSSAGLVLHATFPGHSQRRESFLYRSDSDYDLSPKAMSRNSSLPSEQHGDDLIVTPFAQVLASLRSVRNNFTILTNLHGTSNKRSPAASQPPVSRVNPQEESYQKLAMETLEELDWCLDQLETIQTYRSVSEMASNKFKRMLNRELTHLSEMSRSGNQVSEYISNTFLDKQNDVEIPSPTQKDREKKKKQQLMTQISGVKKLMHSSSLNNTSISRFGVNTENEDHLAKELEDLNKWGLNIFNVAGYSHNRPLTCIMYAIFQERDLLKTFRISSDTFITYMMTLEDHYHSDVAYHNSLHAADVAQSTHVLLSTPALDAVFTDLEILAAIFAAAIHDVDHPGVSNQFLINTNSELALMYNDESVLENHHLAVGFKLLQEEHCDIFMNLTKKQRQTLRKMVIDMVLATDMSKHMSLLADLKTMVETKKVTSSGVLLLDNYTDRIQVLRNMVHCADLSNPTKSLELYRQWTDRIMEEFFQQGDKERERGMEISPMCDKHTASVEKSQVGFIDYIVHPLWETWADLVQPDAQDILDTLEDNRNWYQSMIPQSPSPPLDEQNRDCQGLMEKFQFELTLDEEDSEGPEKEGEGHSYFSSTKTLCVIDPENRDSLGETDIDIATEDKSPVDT
# How it was run: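 Cell-based read-out of cAMP via a modified cyclic nucleotide-gated channel and membrane potential dye (535/590 nm) in HEK293 cells expressing PDE4 endogenously. Compounds tested up to 22.9 uM final; 100 uM RO 20-1724 reference.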
# [7] = target: Guanine nucleotide-binding protein G(i) subunit alpha-1 (Homo sapiens) (UniProt P63096); experiment: qHTS Assay for Inhibitors of RGS12 GoLoco Motif Activity (Green Fluorophore) (AID 879);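 also: negative values mean loss of peptide binding seen as reduced polarization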
# Sequence of Guanine nucleotide-binding protein G(i) subunit alpha-1 (Homo sapiens) (P63096 whole entry, looked up): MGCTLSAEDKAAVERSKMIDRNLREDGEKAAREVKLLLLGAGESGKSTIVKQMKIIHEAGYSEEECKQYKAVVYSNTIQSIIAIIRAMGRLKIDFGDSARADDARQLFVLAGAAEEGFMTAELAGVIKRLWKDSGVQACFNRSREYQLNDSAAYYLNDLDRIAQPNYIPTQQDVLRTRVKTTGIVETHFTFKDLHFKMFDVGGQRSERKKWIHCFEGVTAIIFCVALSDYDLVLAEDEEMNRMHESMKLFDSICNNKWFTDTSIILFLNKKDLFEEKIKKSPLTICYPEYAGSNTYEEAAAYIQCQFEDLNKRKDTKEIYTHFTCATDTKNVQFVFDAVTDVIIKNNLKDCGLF
# How it was run: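 A drop in FITC polarization marked displacement of the FITC-tagged RGS12 GoLoco peptide (10 nM) from Gαi1 (50 nM). Compounds were incubated 10 min at room temperature in Tris pH 7.5 buffer containing 150 mM NaCl, 0.1 mM GDP and 0.05% NP40; unlabeled peptide titration served as control.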
# [8] = target: Cytochrome P450 3A4 (Homo sapiens) (UniProt P08684); experiment: qHTS Assay for Activators of Cytochrome P450 3A4 (AID 885); also: nearly all actives have a fitted effect of over 65% in size
# Sequence of Cytochrome P450 3A4 (Homo sapiens) (P08684 whole entry, looked up): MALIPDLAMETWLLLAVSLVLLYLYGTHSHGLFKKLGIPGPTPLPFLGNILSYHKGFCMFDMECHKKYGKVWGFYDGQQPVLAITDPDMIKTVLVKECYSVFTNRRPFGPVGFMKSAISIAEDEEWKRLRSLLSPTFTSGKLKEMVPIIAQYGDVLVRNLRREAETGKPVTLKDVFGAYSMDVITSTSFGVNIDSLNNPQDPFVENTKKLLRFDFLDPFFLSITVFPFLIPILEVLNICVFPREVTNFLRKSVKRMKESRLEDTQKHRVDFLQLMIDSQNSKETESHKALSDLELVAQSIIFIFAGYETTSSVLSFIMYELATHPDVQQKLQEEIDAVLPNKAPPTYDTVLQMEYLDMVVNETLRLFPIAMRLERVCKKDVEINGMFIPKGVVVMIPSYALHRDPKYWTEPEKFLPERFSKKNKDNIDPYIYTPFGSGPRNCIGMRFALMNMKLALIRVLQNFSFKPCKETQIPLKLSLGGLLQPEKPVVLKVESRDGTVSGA
# How it was run: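 Luminescent readout of luciferin formed from 25 uM Luciferin-PPXE (KM level) by 20 nM CYP3A4 in 200 mM KPO4, with 60 min NADPH-driven reaction at room temperature after 10 min compound exposure. Ketoconazole (57 uM) defined 100% inhibition.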
# [9] = target: Pyruvate kinase PKM (Homo sapiens) (UniProt P14618); experiment: qHTS Assay for Activators of Human Muscle Pyruvate Kinase (AID 954; active = well fitted curve in the direction sought with a large enough effect, not every such curve was filed as active)
# Sequence of Pyruvate kinase PKM (Homo sapiens) (P14618 whole entry, looked up): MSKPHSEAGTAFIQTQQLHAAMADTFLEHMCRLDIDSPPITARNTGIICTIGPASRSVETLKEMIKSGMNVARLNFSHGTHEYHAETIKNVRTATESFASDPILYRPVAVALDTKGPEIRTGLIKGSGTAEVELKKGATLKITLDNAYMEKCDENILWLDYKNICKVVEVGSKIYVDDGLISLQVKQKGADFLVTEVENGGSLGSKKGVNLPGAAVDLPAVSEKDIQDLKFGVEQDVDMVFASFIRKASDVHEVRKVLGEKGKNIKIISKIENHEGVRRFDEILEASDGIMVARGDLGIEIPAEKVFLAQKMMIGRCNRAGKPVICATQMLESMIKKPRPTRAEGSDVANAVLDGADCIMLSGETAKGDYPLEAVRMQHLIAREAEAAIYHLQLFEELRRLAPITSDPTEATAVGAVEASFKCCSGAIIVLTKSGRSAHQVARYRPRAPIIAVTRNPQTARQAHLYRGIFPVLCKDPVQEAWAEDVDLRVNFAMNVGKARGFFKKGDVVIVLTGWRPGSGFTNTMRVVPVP
# How it was run: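 ATP production by PKM2 detected via luciferase luminescence after 1 h room-temperature reaction (0.1 nM enzyme, PEP at Km 0.5 mM, ADP 0.1 mM, pH 7.2 imidazole buffer). Inhibition scaled to no-enzyme control; activation referenced to 0.3 nM enzyme wells.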
# [10] = target: alpha-glucosidase (Oryza sativa, rice) (UniProt Q653V4); experiment: Counterscreen for Glucocerebrosidase Inhibitors: qHTS Assay for Rice alpha-Glucosidase at pH 5.0 (AID 997)
# How it was run: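 Endpoint fluorogenic assay at pH 5.0: compounds (0.7 nM to 77 uM) titrated against 4 nM rice enzyme and 400 uM 4-MU-alpha-glucoside for 20 min at room temperature; NaOH/glycine stop, read ex 365/em 440 nm, Hill-fitted AC50.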
# [11] = target: DNA dC->dU-editing enzyme APOBEC-3G (Homo sapiens) (UniProt Q9HC16); experiment: qHTS for inhibitors of Vif-A3G interactions: Validation (AID 588379)
# Sequence of DNA dC->dU-editing enzyme APOBEC-3G (Homo sapiens) (Q9HC16 whole entry, looked up): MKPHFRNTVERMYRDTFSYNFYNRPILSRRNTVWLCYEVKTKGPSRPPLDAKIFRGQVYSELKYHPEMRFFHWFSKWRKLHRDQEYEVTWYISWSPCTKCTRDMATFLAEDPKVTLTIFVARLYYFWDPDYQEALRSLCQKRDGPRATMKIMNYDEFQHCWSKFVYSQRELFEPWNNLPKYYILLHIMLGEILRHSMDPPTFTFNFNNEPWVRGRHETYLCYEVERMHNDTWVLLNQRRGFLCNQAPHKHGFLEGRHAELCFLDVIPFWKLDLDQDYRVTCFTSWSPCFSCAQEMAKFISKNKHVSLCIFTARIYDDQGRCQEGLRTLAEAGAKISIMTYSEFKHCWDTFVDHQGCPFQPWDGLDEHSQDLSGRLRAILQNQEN
# How it was run: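 Yellow fluorescence (Ex 488, Em 500-530) of Vif-coexpressing HeLa A3G-eYFP cells, scanned by Acumen cytometer, reports blocked A3G degradation. Cells plated at 700/well overnight at 37 deg C before compound addition, then a further overnight compound incubation at 37 deg C.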
# [12] = system: Zika virus NS2B-NS3 protease; experiment: Primary screen GU AMC qHTS for Zika virus inhibitors (AID 1347154); also: nearly all actives have a fitted effect of over 70% in size
# How it was run: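 Unlinked Zika NS2B hydrophilic domain/NS3 protease domain noncovalent complex (25 nM final) in 10 mM Tris-HCl pH 8.0, 0.01% Tween 20, with AMC peptide substrate. Fluorescence (ex 340, em 450 nm) change over 15 min, room temperature; percent inhibition fitted to 4-parameter Hill equation.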
# [13] = Primary qHTS for small molecule stabilizers of the endoplasmic reticulum resident proteome: Secreted ER Calcium Modulated Protein (SERCaMP) assay (AID 1508630)
# How it was run: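 The SH-SY5Y reporter protocol was run at 3 concentrations up to 38.3 uM (primary) or 11 concentrations (follow-up): 16 h compound, 100 nM thapsigargin for 4 h, then extracellular luciferase luminescence.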
# [14] = AP1 Signaling Pathway (AID 357; active = well fitted curve in either direction with a large enough effect, not every such curve was filed as active); conditions: ME-180 AP-1-bla reporter, EGF-induced, beta-lactamase ratio, 5 h
# How it was run: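 Modulation of EGF-driven AP-1 transcription was assessed with a beta-lactamase reporter in ME-180 cells. Compound and EC50 EGF were co-incubated 5 hours at 37 °C before 2.5-hour CCF4 loading at room temperature and dual-emission reading.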
# [15] = target: Cytochrome P450 2C9 (Homo sapiens) (UniProt P11712); experiment: qHTS Assay for Inhibitors and Substrates of Cytochrome P450 2C9 (AID 883); also: nearly all actives have a fitted effect of over 60% in size; also: potency is read from the fitted curve at half-maximal effect
# Sequence of Cytochrome P450 2C9 (Homo sapiens) (P11712 whole entry, looked up): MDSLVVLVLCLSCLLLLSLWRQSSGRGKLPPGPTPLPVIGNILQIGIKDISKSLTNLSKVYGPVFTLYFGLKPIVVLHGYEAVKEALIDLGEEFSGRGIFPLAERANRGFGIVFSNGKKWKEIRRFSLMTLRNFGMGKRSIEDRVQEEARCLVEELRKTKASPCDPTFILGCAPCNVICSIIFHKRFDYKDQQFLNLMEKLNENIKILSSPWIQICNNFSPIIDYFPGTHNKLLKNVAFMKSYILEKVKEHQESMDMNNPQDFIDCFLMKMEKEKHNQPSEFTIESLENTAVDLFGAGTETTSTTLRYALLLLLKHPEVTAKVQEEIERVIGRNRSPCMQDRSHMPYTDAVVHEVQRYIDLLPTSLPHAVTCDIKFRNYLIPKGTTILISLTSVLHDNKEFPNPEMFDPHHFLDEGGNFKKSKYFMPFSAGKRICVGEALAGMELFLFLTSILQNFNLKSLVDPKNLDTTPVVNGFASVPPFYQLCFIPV
# How it was run: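 CYP2C9 deoxyluciferin hydroxylation, 37C, 60 min with NADPH regeneration; 10nM enzyme, 100uM Luciferin-H (KM). Glo detection reagent stopped reaction; luminescence normalized to sulphaphenazole (57uM) full inhibition.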
# [16] = target: Cytochrome P450 3A4 (Homo sapiens) (UniProt P08684); experiment: qHTS Assay for Inhibitors and Substrates of Cytochrome P450 3A4 (AID 884); also: nearly all actives have a fitted effect of over 50% in size; also: potency is read from the fitted curve at half-maximal effect
# How it was run: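 Luminescent readout of luciferin produced by CYP3A4 (20 nM) dealkylation of Luciferin-PPXE, 25 uM (its KM). NADPH-driven reaction ran 60 min at RT after 10 min compound preincubation; data scaled to 57 uM ketoconazole as 100% inhibition.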
# [17] = target: Cytochrome P450 2C19 (Homo sapiens) (UniProt P33261); experiment: qHTS Assay for Inhibitors and Substrates of Cytochrome P450 2C19 (AID 899); also: nearly all actives have a fitted effect of over 60% in size; also: potency is read from the fitted curve at half-maximal effect
# Sequence of Cytochrome P450 2C19 (Homo sapiens) (P33261 whole entry, looked up): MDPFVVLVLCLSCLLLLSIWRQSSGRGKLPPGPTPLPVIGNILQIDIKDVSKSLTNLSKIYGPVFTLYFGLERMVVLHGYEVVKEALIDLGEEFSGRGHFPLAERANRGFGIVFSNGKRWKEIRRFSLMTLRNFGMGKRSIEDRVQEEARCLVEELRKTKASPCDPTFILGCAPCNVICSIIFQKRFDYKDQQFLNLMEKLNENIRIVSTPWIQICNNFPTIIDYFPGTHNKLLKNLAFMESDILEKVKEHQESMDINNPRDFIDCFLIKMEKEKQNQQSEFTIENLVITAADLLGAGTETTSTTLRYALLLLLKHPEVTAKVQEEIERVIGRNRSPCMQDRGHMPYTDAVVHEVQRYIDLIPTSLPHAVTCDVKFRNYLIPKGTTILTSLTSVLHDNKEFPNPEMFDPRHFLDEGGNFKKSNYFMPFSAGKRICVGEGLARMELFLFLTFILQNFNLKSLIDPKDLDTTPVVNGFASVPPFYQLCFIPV
# How it was run: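 In 50mM KPO4, the reaction held 5nM enzyme and KM-level (10uM) Luciferin-H EGE; it ran 60 min at 37C after NADPH regeneration and a 10 min compound preincubation. Luminescence values were scaled to 57uM ketoconazole as complete inhibition.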
# [18] = target: Ubiquitin carboxyl-terminal hydrolase 1 (Homo sapiens) (UniProt O94782); experiment: Inhibitors of USP1/UAF1: Pilot qHTS (AID 504865);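 also: rhodamine fluorescence freed from ubiquitin-rhodamine substrate followed over time; top concentration of the series differs between compounds; nearly all actives have a fitted effect of over 35% in size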
# How it was run: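 USP1/UAF1 complex (1nM) preincubated with compound 15 min at room temperature, then Ub-Rho substrate (150nM final) added. Fluorescence read kinetically at 480/540 nm, 6 reads every 60 seconds. Buffer: 50mM HEPES pH 7.8, 0.5mM EDTA, 0.1 mg/ml BSA, 1mM TCEP, 0.01% Tween-20.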
# [19] = Stat Signaling Pathway (AID 446; active = well fitted curve in either direction with a large enough effect, not every such curve was filed as active;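 also: ME-180 cervical cancer cells given 40 pM IL-6 alongside compound; SIE-controlled beta-lactamase reporter measured as 460/530 nm FRET emission ratio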); conditions: ME-180 (cervical carcinoma) SIE beta-lactamase reporter, IL-6 stimulated, 5 h; at 17.2 µM (top of the series)
# How it was run: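 FRET read-out (405 nm excitation, 460/530 nm emission) of a beta-lactamase reporter under a STAT-inducible element in ME-180 cervical carcinoma cells. Cells with compound receive 40 pM IL-6 for 5 h. Values are normalised to AC90 stimulation and AC90 JAK-inhibitor controls.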
structure (smiles),measurement,setting,value
NCCNS(=O)(=O)c1cccc2cnccc12,Potency,[1],inactive
same,"activity change, negative = inhibition",[2],-13.5% (inactive)
same,Potency,[3],> 46 µM (inactive)
same,Potency,[4],> 46 µM (inactive)
same,Potency,[5],inactive
same,Potency,[6],inactive
same,outcome,[7],inactive
same,Potency,[8],inactive
same,outcome,[9],inactive
same,outcome,[10],inactive
same,Potency,[11],inactive
same,Potency,[12],inactive
same,Potency,[13],inactive
CC#CCOC(=O)c1c(C)nc2sc3c(c2c1N)CC[C@@H](O)C3,"activity change, negative = inhibition",[14]; at 38 µM (top of the series),-15.6% (inactive)
same,Potency,[1],398 nM (active) and 25.1 nM (active)
same,"activity change, negative = inhibition",[2],-25.8% (inactive)
same,Potency,[3],> 46 µM (inactive)
same,Potency,[4],> 46 µM (inactive)
same,Potency,[5],inactive
same,Potency,[6],inactive
same,outcome,[7],inactive
same,Potency,[15],inactive
same,Potency,[16],3.16 µM (active)
same,Potency,[8],inactive
same,Potency,[17],inactive
same,outcome,[9],inactive
same,outcome,[10],inactive
same,Potency,[11],inactive
same,Potency,[12],inactive
same,Potency,[13],inactive
CC(C)=CCC/C(C)=C/CC/C(C)=C/CO,Potency,[16],inactive
same,Potency,[8],inactive
same,Potency,[18],inactive
same,Potency,[11],inactive
same,Potency,[12],inactive
same,Potency,[13],inactive
CCCCC[C@H](O)/C=C/[C@@H]1[C@@H](CCCCCCC(=O)O)[C@@H](O)C[C@H]1O,"activity change, negative = inhibition",[14]; at 17.2 µM (top of the series),8.11% (inactive)
same,"activity, negative = inhibition",[19],2.03% (inactive)
same,"activity change, negative = inhibition",[12],8.46% [at 6.83 µM] (inactive)
same,"activity change, negative = inhibition",[13],-7.27% [at 3.88 µM] (inactive)
Cc1cccc(/C=C\c2ccccc2)n1,"activity change, negative = inhibition",[14]; at 38 µM (top of the series),-0.643% (inactive)
same,Potency,[1],631 nM (active) and 398 nM (active)
same,"activity change, negative = inhibition",[2],-3.22% (inactive)
same,Potency,[4],> 46 µM (inactive)
same,Potency,[5],inactive
same,Potency,[6],inactive
same,outcome,[7],inactive
same,Potency,[15],inactive and 3.98 µM (active)
same,Potency,[8],inactive
same,Potency,[17],0.501 µM (active)
same,outcome,[9],inactive
same,outcome,[10],inactive
same,Potency,[11],inactive
same,Potency,[12],inactive
same,Potency,[13],inactive
